In PubChem BioAssay (Tox21):
“And” between values parts separate entries of the source, which are not always exact repeats. Equal entries are not always repeated. Results filed as inconclusive are left out. Where a structure was tested more than once in an assay, its records may differ in their call. The source made the active and inactive calls. Unless noted, calls follow the shape of the dose curve; as a rule, active = well fitted curve in the direction sought with a large enough effect in the repeat runs; inconclusive = weak or mixed curves; inactive = no such curve, though single readings can be large; an effect the other way counts as inactive or inconclusive.

Tests used:
[1] = qHTS assay to identify small molecule agonists of the hypoxia (HIF-1) signaling pathway - cell viability counter screen (AID 1224844; calls by dose curve; also: nearly all actives have a fitted effect of over 50% in size; also: potency is read from the fitted curve at half-maximal effect)
In short: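 HRE-bla ME-180 cells, 2,000/well in 0.5% dialyzed FBS medium, treated 17 h at 37C with compounds. Viability read in the same wells as the bla reporter, by CellTiter-Glo luminescence after 30 min at room temperature.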

[2] = qHTS assay to identify small molecule agonists of the hypoxia (HIF-1) signaling pathway (AID 1224846; active = well fitted activation curve with a large enough effect in the signal ratio in the repeat runs, not every such curve was filed as active; the % refers to the signal ratio)
In short: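 HRE-bla ME-180 beta-lactamase reporter cells in medium with 0.5% dialyzed FBS, pre-incubated 5 h then exposed to compounds 17 h at 37C, 5% CO2; reporter induction read with CCF4-AM FRET substrate.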

[3] = qHTS assay to identify small molecule agonists of H2AX - cell viability counter screen (AID 1224847; calls by dose curve; also: nearly all actives have a fitted effect of over 30% in size; also: potency is read from the fitted curve at half-maximal effect)
In short: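 Cytotoxicity counter screen in wild-type CHO-K1 cells: a 3 hr compound treatment at 37C across 15 concentrations, followed by CellTiter-Glo luminescence to gauge viable cells.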

[4] = qHTS RealTime-Glo MT Cell Viability Assay in HepG2 cells - 24 hour (AID 1224867); also: nearly all actives have a fitted effect of over 50% in size; also: potency is read from the fitted curve at half-maximal effect
In short: (§1)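 HepG2 cells (600/well) were dispensed with RealTime-Glo reagents, incubated 5 h at 37 °C, then treated with compounds in DMSO for up to 40 h. Nonlytic NanoLuc luminescence reflecting viable cells was read at each stated time point.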

[5] = A CellTox Green Cytotoxicity Assay to monitor cytotoxicity in HEK293 cells - 0 hour (AID 1224869); also: nearly all actives have a fitted effect of over 50% in size; also: potency is read from the fitted curve at half-maximal effect
In short: (§2)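 HEK293 cells, 600/well, were preincubated 5 hours and then exposed to compounds at 37 C for up to 40 hours. A cell-impermeant cyanine dye staining dead-cell DNA was read by fluorescence at 0, 8, 16, 24, 32 and 40 h time points.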

[6] = qHTS RealTime-Glo MT Cell Viability Assay in HepG2 cells - 40 hour (AID 1224870); also: nearly all actives have a fitted effect of over 50% in size; also: potency is read from the fitted curve at half-maximal effect
In short: (§3)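 Real-time viability: cells seeded at 600 per well together with NanoLuc and cell-permeant prosubstrate, compounds added after 5 h incubation. Luminescence tracked at 0, 8, 16, 24, 32 and 40 h of exposure.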

[7] = A CellTox Green Cytotoxicity Assay to monitor cytotoxicity in HEK293 cells - 40 hour (AID 1224871); also: nearly all actives have a fitted effect of over 45% in size; also: potency is read from the fitted curve at half-maximal effect
In short: as §2

[8] = qHTS RealTime-Glo MT Cell Viability Assay in HEK293 cells - 16 hour (AID 1224872); also: nearly all actives have a fitted effect of over 50% in size; also: potency is read from the fitted curve at half-maximal effect
In short: (§4)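 HEK293 cells seeded with NanoLuc/prosubstrate reagent, rested 5 h at 37 C, then dosed and kept at 37 C up to 40 h. Nonlytic real-time luminescence from viable cells read at 0, 8, 16, 24, 32 and 40 h.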

[9] = qHTS RealTime-Glo MT Cell Viability Assay in HepG2 cells - 8 hour (AID 1224873); also: nearly all actives have a fitted effect of over 55% in size; also: potency is read from the fitted curve at half-maximal effect
In short: as §3

[10] = A CellTox Green Cytotoxicity Assay to monitor cytotoxicity in HEK293 cells - 24 hour (AID 1224875); also: nearly all actives have a fitted effect of over 45% in size; also: potency is read from the fitted curve at half-maximal effect
In short: as §2

[11] = A CellTox Green Cytotoxicity Assay to monitor cytotoxicity in HepG2 cells - 16 hour (AID 1224876); also: nearly all actives have a fitted effect of over 45% in size; also: potency is read from the fitted curve at half-maximal effect
In short: (§5)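 HepG2 cells, 600/well, preincubated 5 h with CellTox Green dye, then exposed to Tox21 compounds in DMSO at 37 C for up to 40 h. Dead-cell DNA fluorescence read at the indicated time point.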

[12] = qHTS RealTime-Glo MT Cell Viability Assay in HepG2 cells - 32 hour (AID 1224877); also: nearly all actives have a fitted effect of over 55% in size; also: potency is read from the fitted curve at half-maximal effect
In short: as §1

[13] = A CellTox Green Cytotoxicity Assay to monitor cytotoxicity in HepG2 cells - 24 hour (AID 1224878); also: nearly all actives have a fitted effect of over 45% in size; also: potency is read from the fitted curve at half-maximal effect
In short: as §5

[14] = A CellTox Green Cytotoxicity Assay to monitor cytotoxicity in HepG2 cells - 40 hour (AID 1224879); also: nearly all actives have a fitted effect of over 40% in size; also: potency is read from the fitted curve at half-maximal effect
In short: as §5

[15] = qHTS RealTime-Glo MT Cell Viability Assay in HEK293 cells - 0 hour (AID 1224880); also: nearly all actives have a fitted effect of over 45% in size; also: potency is read from the fitted curve at half-maximal effect
In short: (§6)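 600 cells/well were plated with the nonlytic NanoLuc/prosubstrate reagent, pre-incubated 5 h, then given 23 nL of compound in DMSO. Incubation at 37 C for 40 h, with luminescence from viable-cell-reduced substrate read repeatedly from 0 h.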

[16] = qHTS RealTime-Glo MT Cell Viability Assay in HEK293 cells - 32 hour (AID 1224868)
In short: as §4

[17] = qHTS RealTime-Glo MT Cell Viability Assay in HEK293 cells - 40 hour (AID 1224874); settings: RealTime-Glo luminescence; max response: stronger effect = lower value; also: nearly all actives have a fitted effect of over 50% in size; also: potency is read from the fitted curve at half-maximal effect
In short: as §6

[18] = qHTS assay to identify small molecule agonists of H2AX (AID 1224845; active = well fitted activation curve with a large enough effect in the signal ratio in the repeat runs, not every such curve was filed as active; the % refers to the signal ratio; also: potency is read from the fitted curve at half-maximal effect)
In short: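 Phospho-H2AX Ser139 measured by HTRF (ex 320 nm; em 665 and 620 nm) after 24 hr antibody incubation. Compounds, 15 concentrations, 0.76% DMSO, were applied to CHO-K1 cells for 3hr at 37C before lysis.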

[19] = qHTS assay to identify small molecule antagonists of the estrogen related receptor (ERR) signaling pathway from Tox21 library (AID 1224848); also: nearly all actives have a fitted effect of over 50% in size; also: potency is read from the fitted curve at half-maximal effect
In short: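 Reading was by luminescence 30 min after ONE-Glo addition. Before that, ERR cells at 2,000 per well had rested 6 h at 37 C/5% CO2 and then received pin-tooled compounds in DMSO for 18 h at 37 C.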

[20] = qHTS assay to identify small molecule agonists of the estrogen related receptor (ERR) signaling pathway from Tox21 library (AID 1224849; calls by dose curve; also: nearly all actives have a fitted effect of over 15% in size); settings: ERR reporter cell line, ONE-Glo luciferase, 18 h
In short: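 ERR reporter cells (NTP line) pre-incubated 6 hours at 37 C, then exposed to compounds for 18 hours at 37 C. ONE-Glo luciferase luminescence was read after 30 minutes at room temperature.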
% is scaled to controls: 0 for no effect and ±100 for the full control effect.

Nc1ccc([N+](=O)[O-])cc1O
inactive: Potency [1] | outcome [2] | Potency [3] | Potency [4] | Potency [5] | Potency [6] | Potency [7] | Potency [8] | Potency [9] | Potency [10] | Potency [11] | Potency [12] | Potency [13] | Potency [14] | Potency [15]

O=C1OC2(c3ccccc31)c1cc(Br)c(O)c(Br)c1Oc1c2cc(Br)c(O)c1Br
active: Potency [5] 11.1 µM and 17.9 µM and 23.9 µM | Potency [7] 3.95 µM and 11.3 µM and 7.56 µM | Potency [10] 4.43 µM and 7.11 µM and 9.52 µM | Potency [11] 4.97 µM and 14.2 µM and 23.9 µM | Potency [13] 4.97 µM and 12.7 µM and 23.9 µM | Potency [14] 5.58 µM and 14.2 µM and 23.9 µM | Potency [15] 9.92 µM and 17.9 µM and 23.9 µM
inactive: Potency [1] | Potency [3] | Potency [4] | Potency [16] | Potency [6] | Potency [8] | Potency [9] | max response [17] -26.3% and -6.61% | Potency [12]

C1=CC2C3C=CC(C3)C2C1 (stereo not drawn)
inactive: Potency [18] | outcome [2] | Potency [19] | activity change, positive = activation ([20]; at 92.4 µM (top of the series)) -1.35% | Potency [4] | Potency [16] | Potency [6] | Potency [8] | Potency [9] | max response [17] 0.978% | Potency [11] | Potency [12] | Potency [13] | Potency [14] | Potency [15]

COc1ccc2cc(S(=O)(=O)N[C@H](CC(=O)N[C@H](Cc3ccc(CN4[C@H](C)CCC[C@@H]4C)cc3)C(=O)N(C)C(C)C)c3ccc4c(c3)OCO4)ccc2c1
inactive: activity change, positive = activation ([20]; at 92.4 µM (top of the series)) -76% | Potency [5] | Potency [15]
active: Potency [1] 10.4 µM | Potency [19] 25.8 µM | Potency [4] 52 µM | Potency [6] 52 µM | Potency [7] 52 µM | Potency [8] 46.3 µM | Potency [9] 52 µM | Potency [17] 26.1 µM | Potency [11] 52 µM | Potency [12] 52 µM | Potency [13] 52 µM | Potency [14] 52 µM

C1CCC(C(CC2CCCCN2)C2CCCCC2)CC1 (stereo not drawn)
active: Potency [18] 6.95 µM | Potency [3] 55.2 µM | Potency [19] 29.8 µM | Potency [4] 5.35 µM | Potency [6] 5.35 µM | Potency [7] 16.9 µM | Potency [8] 19 µM | Potency [9] 21.3 µM | Potency [17] 10.7 µM | Potency [10] 21.3 µM | Potency [11] 12 µM | Potency [12] 5.35 µM | Potency [13] 9.52 µM | Potency [14] 5.35 µM
inactive: activity change, positive = activation ([20]; at 42.5 µM (top of the series)) -54.8% | Potency [5]

COc1cccc(O)c1O
inactive: outcome [2] | Potency [3] | Potency [4] | Potency [5] | Potency [6] | Potency [7] | Potency [8] | Potency [9] | Potency [10] | Potency [11] | Potency [12] | Potency [13] | Potency [14] | Potency [15]

CC(C)c1c(C(=O)Nc2ccccc2)c(-c2ccccc2)c(-c2ccc(F)cc2)n1CC[C@@H](O)C[C@@H](O)CC(=O)O
active: Potency [13] 2.98 µM and 45.8 µM and 4.77 µM | Potency [14] 4.21 µM and 5.13 µM and 7.56 µM
inactive: Potency [1] | outcome [2] | Potency [3] | Potency [4] | Potency [16] | Potency [5] | Potency [6] | Potency [7] | Potency [8] | Potency [9] | max response [17] -21% | Potency [10] | Potency [11] | Potency [12] | Potency [15]

CN1CCC[C@H]1c1cccnc1
inactive: Potency [1] | Potency [18] | Potency [3] | Potency [4] | Potency [5] | Potency [6] | Potency [7] | Potency [8] | Potency [9] | max response [17] -1.49% and 19.5% and 2.35% | Potency [10] | Potency [11] | Potency [12] | Potency [13] | Potency [14] | Potency [15]

CN(C)C(=S)SC(=S)N(C)C
inactive and 3.89 µM (active): Potency [11]
inactive: activity change, positive = activation ([20]; at 42.5 µM (top of the series)) -68.6% | activity change, positive = activation ([20]; at 92.4 µM (top of the series)) -79.6% and -76.2% | Potency [5] | Potency [15]
active: Potency [1] 2 µM and 1.23 µM | Potency [3] 92.1 µM and 31.8 µM | Potency [19] 886 nM and 1.09 µM and 1.19 µM | Potency [4] 1.74 µM and 2.68 µM | Potency [6] 1.38 µM and 3.01 µM | Potency [7] 1.59 µM and 3.09 µM and 3.79 µM | Potency [8] 2.24 µM and 2.75 µM and 6.74 µM | Potency [17] 1.59 µM and 1.23 µM and 6.01 µM | Potency [10] 3.99 µM and 21.9 µM | Potency [12] 1.55 µM and 3.38 µM | Potency [13] 3.17 µM and 2.45 µM and 2.39 µM | Potency [14] 2.52 µM and 1.38 µM and 2.39 µM

O=C1NC(=O)C(c2ccccc2)(c2ccccc2)N1
inactive and 23.9 µM (active): Potency [11] | Potency [13] | Potency [14]
inactive and 16.9 µM (active): Potency [7]
inactive: Potency [1] | Potency [18] | Potency [3] | Potency [4] | Potency [5] | Potency [6] | Potency [8] | Potency [9] | max response [17] -30.3% and -21% | Potency [12] | Potency [15]

C[C@](N)(Cc1ccc(O)c(O)c1)C(=O)O
inactive: Potency [1] | outcome [2] | Potency [3] | Potency [4] | Potency [16] | Potency [5] | Potency [6] | Potency [7] | Potency [8] | Potency [9] | max response [17] -19.7% and -21.3% and 9.87% | Potency [10] | Potency [11] | Potency [12] | Potency [13] | Potency [14] | Potency [15]
